UBC13 inh – blocks human UBC13 polyubiquitin chain formation; TR-FRET; inhibition, % at 20 µM; 330,000 compounds, 0.47% hits; AID 485273; in the data active means inhibition above about 45%, passing the limit was not always enough
SUMO HTRF inh – SUMOylation inhibition; P63279; HTRF SUMOylation assay, SAE1/SAE2 + UBC9, in vitro; inhibition, % at 35 µM; 290,000 compounds, 0.36% hits; in the data active means inhibition above about 50%, passing the limit was not always enough
sPLA2-III inh – Inhibits HGIII-sPLA2 liposome hydrolysis, primary screen; Q9NZ20; QFRET BODIPY PC-A2 liposome hydrolysis, fluorescence; inhibition, % at 12.2 µM; 370,000 compounds, 0.56% hits;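 active means inhibition above mean plus 3 SD of compounds lying within the high and low control bounds, cut at about 19% in these data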;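 further: 0% = median of test compound wells and 100% = no enzyme DMSO wells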
Target sequence (Q9NZ20 whole entry, looked up): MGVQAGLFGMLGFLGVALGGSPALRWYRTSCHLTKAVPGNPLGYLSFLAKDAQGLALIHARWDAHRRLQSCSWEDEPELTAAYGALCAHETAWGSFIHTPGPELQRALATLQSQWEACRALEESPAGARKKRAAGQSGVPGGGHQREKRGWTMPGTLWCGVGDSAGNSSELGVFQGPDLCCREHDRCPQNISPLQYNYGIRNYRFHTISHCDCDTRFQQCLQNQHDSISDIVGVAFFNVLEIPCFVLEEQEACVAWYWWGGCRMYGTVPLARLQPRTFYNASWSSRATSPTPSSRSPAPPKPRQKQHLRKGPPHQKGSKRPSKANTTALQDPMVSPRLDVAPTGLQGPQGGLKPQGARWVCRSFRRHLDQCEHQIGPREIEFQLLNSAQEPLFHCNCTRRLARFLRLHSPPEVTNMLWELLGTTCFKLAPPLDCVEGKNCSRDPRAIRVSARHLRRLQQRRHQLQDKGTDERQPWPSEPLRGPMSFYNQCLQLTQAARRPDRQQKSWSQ
GRIN3A LBD mod – NR3A (human) ligand-binding domain modulation; NR3A LBD differential scanning fluorimetry, Tm shift; 0% = protein alone, 100% = glycine-bound protein; Tm shift relative to glycine control, % at 25 µM; 340,000 compounds, 2.5% hits; AID 1259313;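 active means melting temperature shift of at least 10% of the positive control shift, at one fixed dose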
* hit, by the source's call; . = no result given. The list is not random: actives were taken first. Their share in the collection is about 3.3%.

SMILES	UBC13 inh	SUMO HTRF inh	sPLA2-III inh	GRIN3A LBD mod
COC(=O)[C@H]1C[C@]2(C/C=C(\C)CCC=C(C)C)c3ccccc3N[C@H]2N1	.	.	1	.
NC1=[N+](Cc2ccccc2)C(Cc2ccccc2)C2C(=C3CCCCC3n3c(=O)n(-c4ccccc4)c(=O)n32)N1 (stereo not given)	.	.	0	.
Cc1ccc(C)c(NC(=O)CNS(=O)(=O)c2ccc3[nH]c(=O)oc3c2)c1	.	.	-17	.
Cc1ccc(S(=O)(=O)Nc2nc(C)c(NC(=O)Nc3ccc(Cl)cc3Cl)s2)cc1	-11	-3	-5	28*
CC1(c2nnnn2C2CCCCC2)CCCC(=O)N1CCc1ccc(O)cc1 (stereo not given)	.	.	2	.
CCN(c1cccc(C)c1)S(=O)(=O)c1cc2[nH]c(=O)c(=O)[nH]c2cc1C	.	.	-12	.
Clc1ccc([C@H]2OC[C@@]3(CNCc4ccc5c(c4)OCO5)CS[C@H](c4ccc(Cl)cc4)N23)cc1	.	.	11	.
COc1ccc(C(=O)CC(=O)Nc2ccc([N+](=O)[O-])cc2)cc1	-5	1	-12	24*
CCCN(Cc1cc2cc(C)ccc2[nH]c1=O)C(=O)c1ccccn1	17	7	0	-1
CC(C)c1c(C(=O)N/N=C/c2ccccc2OCc2c(F)cccc2Cl)nnn1-c1nonc1N	-4	-14	2	13*
CCN(CC(=O)NC1CCCC1)S(=O)(=O)c1ccc(Br)cc1	-5	0	-3	11*
Cn1c(Cc2cccs2)nnc1SCC(=O)Nc1ccc2c(c1)OCO2	.	.	0	.
COc1ccc(/C=C/c2nc(N)nc(-c3ccccc3O)n2)cc1	6	-9	11	72*
Cc1ccc2[nH]c3c(c2c1)CCc1cn[nH]c1-3	9	27	-44	28*
CCNC(=S)NNC(=O)CSc1nnc(SCc2cccc3ccccc23)s1	.	.	7	.
COc1cc(C(=O)N(Cc2ccccc2)c2cccc(C)c2)ccc1OC(F)F	5	-21	-5	14*
O=C(NCCCl)c1ccc(OCc2ccccc2)cc1Cl	0	0	22*	-2
COc1cccc(Oc2coc3cc(OC(=O)N4CCOCC4)ccc3c2=O)c1	4	-4	-6	10*
Brc1ccc(-c2noc(C3CCCCC3)n2)cc1	-1	-7	-1	14*
C#CCN1CC(N(C)CCOC(=O)CSc2ccccc2)CS1(=O)=O (stereo not given)	.	.	7	.
O=C(CCn1nnc(-c2cccs2)n1)N1CCCC1	.	.	3	.
Cc1cc(O)c(-c2cc(C(=O)Nc3cccnc3)[nH]n2)cc1C	2	19	-2	27*
O=C(Nc1nnc(-c2ccccc2)o1)c1nc2ccccc2s1	-23	74*	6	2
COC(=O)C1CN(Cc2ccccc2)CCS(=O)(=O)N1Cc1ccc(C(F)(F)F)cc1 (stereo not given)	.	.	1	.
CN1C2=N[C@H](c3ccccc3Br)CC(=O)N2/C(=C\c2ccccc2)[C@@H]1c1ccccc1	.	.	-3	.
SMILES	UBC13 inh	SUMO HTRF inh	sPLA2-III inh	GRIN3A LBD mod
O=C(CSc1nc(-c2ccc(Cl)cc2)[nH]c(=O)n1)Nc1cccc(Cl)c1	-9	38	-15	12*
O=C(Nc1nc2c(ccc3ccccc32)s1)c1ccco1	0	-4	-23	16*
CC1CCN(c2ccc(C(=O)O)cc2NS(=O)(=O)c2cccc3cccnc23)CC1	.	.	-1	.
COc1ccc(C=NNc2ccc(S(=O)(=O)Nc3ccccc3C(=O)O)cc2[N+](=O)[O-])c(OC)c1	-90	.	.	457*
Cc1cc(NN)nc2ccc(Cl)cc12	1	3	2	12*
Cc1onc(-c2ccccc2)c1C(=O)OCC(=O)Nc1ccc(OC(F)(F)F)cc1	9	.	-15	12*
C[C@H](O)[C@@H]1CN2CCc3c([nH]c4c(-c5ccc6c(c5)OCO6)cccc34)[C@@H]2C[C@@H]1N(C)C(=O)c1ccco1	.	.	0	.
CCOC(=O)CC[C@@]1(C(=O)OCC)C[C@@H](CC(=O)N2CCSCC2)C(=O)N2CCCC=C21	.	.	15	.
O=C(CSc1ccsc1[N+](=O)[O-])Nc1cccc(F)c1	.	26	-7	20*
O=C(Cn1ccc(C(F)(F)F)n1)NNC(=O)c1ccco1	-1	.	3	293*
CC(=O)Nc1sc2c(c1-c1nc3ccccc3s1)CNC2	.	.	4	.
S=C(Nc1ccccc1)OCCN1CCCC12CCC(c1ccccc1)CC2 (stereo not given)	.	.	-3	.
N#CCC(=O)Nc1ccc(C(=O)OCc2ccccc2Oc2ccccc2)cc1	5	2	-49	17*
CCOC(=O)c1sc(-c2ccc(Br)cc2)cc1N	18	-4	-6	16*
CCOC(=O)c1nc2sc(C)c(C)c2c(=O)[nH]1	10	43	3	1
O=C(Nc1nc2c(F)c(F)c(F)cc2s1)c1ccco1	7	6	-4	1
CN(C)S(=O)(=O)c1ccc(C(=O)Oc2coc(CSc3ncccn3)cc2=O)cc1	0	-15	0	-1
COc1ccc(OC)c(-c2csc(NC(=O)CSc3ccc([N+](=O)[O-])cc3)n2)c1	-10	-18	-21	12*
CC(C)CN1C(=O)[C@]2(CC(=O)N(C)C2c2ccccc2)c2cc(-n3cc(CN(C)C)nn3)ccc21 (stereo not given in full)	.	.	-3	.
O=C(N/N=C/c1cccc(C(F)(F)F)c1)c1cc2c(s1)-c1ccccc1CC2	10	3	1	14*
CCC(C)N(C(=O)CSc1nnc(-c2cc(OC)c(OC)c(OC)c2)o1)C(C)CC (stereo not given)	.	.	2	.
COc1cccc(CN(C)C(=O)/C=C/c2ccc(S(=O)(=O)N3CCCCCC3)cc2)c1	0	-16	-8	24*
COc1ccc2c(/C=N/NS(=O)(=O)c3ccc(C)cc3)c[nH]c2c1	-6	22	-13	33*
Oc1cccc(Nc2nc(-c3ccccc3)nc3ccccc23)c1	21	8	-35	28*
Cc1ccc(O)c(-c2cc3ccccc3[nH]2)c1	9	-37	-16	22*
SMILES	UBC13 inh	SUMO HTRF inh	sPLA2-III inh	GRIN3A LBD mod
CC(C)(C)c1ccc(C(=O)c2c[nH]c(C(=O)NCCCn3ccnc3)c2)cc1	16	12	-21	1
Cc1cc(C)c(-c2cc(NC(=O)COC(=O)c3ccc(C#N)cc3)n(-c3ccccc3)n2)cc1C	-20	-17	-12	-21
O=C(N/N=C/c1ccncc1)c1cc(-c2ccc(Br)s2)[nH]n1	6	11	-8	17*
O=C1/C(=C\c2cccc([N+](=O)[O-])c2O)SC(=S)N1Cc1ccccc1	.	30	6	1
CCN(CC)S(=O)(=O)c1cccc(NC(=O)Nc2cccc(C(F)(F)F)c2)c1	7	-36	-47	31*
O=C(CCC(=O)c1ccc(F)cc1)Nc1cccc(C(F)(F)F)c1	-19	-24	-18	-13
Cc1nn(-c2ccccc2)c(/N=C/c2ccccc2O)c1-c1ccccc1	-6	-6	1	14*
COc1ccc(CN(CCN(C)C)c2ccccn2)cc1	-3	-10	4	-2
COc1ccccc1CNC(=O)CSc1ncc(C(=O)Nc2ccccc2)c(=O)n1C	65*	.	10	0
Cc1ccc(S(=O)(=O)N/N=C/c2ccc(OCC(=O)Nc3ccccc3Cl)cc2)cc1	-2	-43	-42	18*
Cc1ccc2c(c1)-c1c(ssc1=S)C(C)(C)N2C(=O)CSC1=NCCS1	-16	0	11	-1
CCCCN1C[C@@H]2CSCCS(=O)(=O)N2C1=O	.	.	13	.
Cc1ccc(/C=N/NC(=O)c2nnn(-c3nonc3N)c2CN(C)c2ccccc2)s1	-27	3	-6	18*
Cc1nc2ccccn2c1C(=O)/C=C/c1ccc(F)cc1	-12	25	3	13*
Cc1ccc2nc(SCC(=O)Nc3ccc(C(N)=O)cc3)[nH]c2c1	-6	30	4	-2
NS(=O)(=O)c1ccc(NC(=O)Nc2ccccc2)cc1	1	11	-4	7
O=C(/C=C/c1cccs1)c1ccc(Br)cc1	7	8	1	0
